This note sets out measurements from PubChem BioAssay AID504326 (The Scripps Research Institute Molecular Screening Center, 2011).

SMILES strings stand for the structures. Hit rate of the full screen: of about 340,000 compounds, about 990 (0.29%) were called active. No stated cut-off is given here; in the data, active means activation above about 18%; inactive means the rest. What follows is part of a selection rich in actives, with near analogues and random picks from the rest.

Mu-type opioid receptor (Homo sapiens) + Delta-type opioid receptor (Homo sapiens), sequence (P35372 whole entry, looked up): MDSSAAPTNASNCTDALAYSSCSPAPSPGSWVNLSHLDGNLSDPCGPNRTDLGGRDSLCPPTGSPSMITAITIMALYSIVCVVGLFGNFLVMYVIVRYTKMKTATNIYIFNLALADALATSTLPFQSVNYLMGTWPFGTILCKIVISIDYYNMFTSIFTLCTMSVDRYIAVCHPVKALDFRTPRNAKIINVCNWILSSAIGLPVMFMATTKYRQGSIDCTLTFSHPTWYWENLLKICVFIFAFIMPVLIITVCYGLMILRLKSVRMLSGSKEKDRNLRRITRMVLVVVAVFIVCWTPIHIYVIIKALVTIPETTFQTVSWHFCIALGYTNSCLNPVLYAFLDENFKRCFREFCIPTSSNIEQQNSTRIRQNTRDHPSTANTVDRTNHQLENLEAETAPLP
Mu-type opioid receptor (Homo sapiens) + Delta-type opioid receptor (Homo sapiens), sequence (P41143 whole entry, looked up): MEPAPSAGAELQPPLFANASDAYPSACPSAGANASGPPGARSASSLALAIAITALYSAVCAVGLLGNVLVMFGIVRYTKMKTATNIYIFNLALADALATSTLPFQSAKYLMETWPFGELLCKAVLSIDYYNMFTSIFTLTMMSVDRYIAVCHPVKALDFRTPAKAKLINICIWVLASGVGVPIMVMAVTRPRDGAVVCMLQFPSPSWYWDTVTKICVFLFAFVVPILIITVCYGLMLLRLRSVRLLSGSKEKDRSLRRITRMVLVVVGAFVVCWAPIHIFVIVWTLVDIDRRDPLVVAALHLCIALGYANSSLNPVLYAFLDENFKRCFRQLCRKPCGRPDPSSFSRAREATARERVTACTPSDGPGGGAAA

The assay addresses Mu-type opioid receptor (Homo sapiens) + Delta-type opioid receptor (Homo sapiens) (UniProt P35372+P41143). Put plainly: agonists of OPRM1-OPRD1 heterodimerization, primary screen, cell-based, luminescence (AID 504326).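 Further: 0% = vehicle-treated cells and 100% = reference agonist.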 To be noted: cells, at 9.3 µM, hits give high values.
For `COC1C(O)C(C)OC(OC2CCC3(C=O)C(CCC4C3CCC3(C)C(C5=CC(=O)OC5)CCC43O)C2)C1O` (stereo not given), the activation was 82.9% (active).

Regarding `CC(=O)OC1C2(CC3N4C(=O)C5(CO)SSC4(CC31O)C(=O)N5C)OC(C)C(C)(C)C2=O` (stereo not given), the activation is -23.2% (inactive).

Turning to `c1cc2c(cc1C1OCC3C(c4ccc5c(c4)OCO5)OCC13)OCO2` (stereo not given), the activation was 1.03% (inactive).

For `C[C@]12CCC3C(CC[C@H]4C[C@@H](O)CC[C@]34C)C1CC[C@@H]2O` (stereo not given in full), the activation is -1.31% (inactive).

Consider `NC(=O)Cn1cc(C(=O)c2ccccc2F)c2ccccc21`, for which the activation is -3.05% (inactive).

`COc1ccc(C2NCc3ccc4c(c3-n3cccc32)OCO4)cc1OC` (stereo not given): the activation is -3.63% (inactive).

On to `c1ccc2sc(C3CCCNC3)nc2c1` (stereo not given), for which the activation was -2.28% (inactive).

Consider `CCOP(=O)(OCC)C(NC(=O)NC)C(N)=O` (stereo not given), for which the activation is -3.11% (inactive).

Take `C[C@]12CCC3C(CC[C@H]4C[C@@H](O)CC[C@]34C)C1C[C@@H](O)[C@H]2O` (stereo not given in full): the activation was -2.9% (inactive).

In the case of `CCC1(C)CC(CCNCc2ccc(N(C)C)cc2)(c2ccc(F)cc2)CCO1` (stereo not given), the activation is 125% (active).

In the case of `COC(=O)C1=C(c2c(C)noc2C)C[C@@H]2CC[C@H]1N2C(=O)NCc1ccc2c(c1)OCO2`, the activation was -2.32% (inactive).

As to `O=C1NC(=O)C(CCOc2ccccc2)(CCc2ccccc2)C(=O)N1`, the activation was -1.87% (inactive).

Take `C[C@]12CC[C@H](O)C[C@H]1CC[C@@H]1C2CC[C@]2(C)[C@@H](C3=CC(=O)OC3)[C@@H](O)C[C@]12O` (stereo not given in full): the activation is 62.4% (active).

Turning to `CCOC(=O)C1(CCc2ccccc2)CCN(Cc2ccco2)CC1`, the activation is 23.8% (active).

Consider `CCOC(=O)C1(Cc2ccc(Cl)cc2)CCN(C(C)CCn2cccn2)CC1` (stereo not given), for which the activation is 0.28% (inactive).

With `Cn1c(O)c(C=NCCCC(=O)O)c(=O)n(C)c1=O`, the activation is -1.29% (inactive).

Consider `COc1cc2nc(N3CCN(C(=O)[C@@H]4CCCO4)CC3)nc(N)c2cc1OC`, for which the activation was -0.16% (inactive).

For the molecule `CC1(C)C(c2ccccc2)=NC(c2cccnc2)=[N+]1[O-]`, the activation was -4.09% (inactive).

Take `CCOC(=O)C1(c2ccccc2)CCN(CC(O)c2ccc(NC(C)=O)cc2)CC1` (stereo not given): the activation is 3.27% (inactive).

In the case of `CCCCC(=O)N/N=C/c1c(O)n(CC)c(=S)n(CC)c1=O`, the activation is 0.54% (inactive).
